In PubChem BioAssay (NCI):
The panel holds about 83,000 compounds, 20% with a hit somewhere; the sample as a whole holds those more often.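 Step 1: grow cells in 96-well plates. Step 2: add test compound at a single concentration. Step 3: incubate 48 h. Step 4: record percent growth.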 Active and inactive are the calls of the source. Rule for the calls: active = growth percent below 10; inactive = the rest.

What was measured:
Test in all cases: NCI-60 one-dose screen, 48 h (100 = growth as untreated, 0 = no growth, -100 = all killed)
Conditions in all cases: 10 µM unless noted
[1] = test system: NCI-H23 lung
[2] = test system: NCI-H226 lung
[3] = test system: NCI-H322M lung
[4] = test system: HOP-62 NSCLC
[5] = test system: NCI-H460 lung
[6] = test system: HOP-92 NSCLC
[7] = test system: NCI-H522 lung
[8] = test system: A549/ATCC NSCLC
[9] = test system: 786-0 renal
[10] = test system: COLO 205 colon

Measured: growth

COC1=CC(c2ccc[nH]2)=N/C1=C\c1[nH]c(C)c(C)c1CCC(=O)OCc1ccccc1
active: [1] -9.49% | [2] -2.19% | [4] -3% | [6] -27.8% | [7] -38.7% | [9] -38.8% | [10] -64.8%
inactive: [3] 54.5% | [5] 18.6% | [8] 10.1%

O=[N+]([O-])c1cccc(-c2nc3cc4nc5ccccc5[nH]c4cc3n2)c1
inactive: [1] 90.1% | [2] 105% | [3] 97.7% | [4] 95.7% | [5] 112% | [6] 113% | [7] 92.6% | [8] 92.6% | [9] 91.9% | [10] 114%

CCOC(=O)c1ccc2c(c1)nc(-c1ccccc1)n2C1CCCCC1
inactive: [1] 90.3% | [2] 120% | [3] 83.1% | [4] 65% | [5] 107% | [6] 91.7% | [7] 73.6% | [8] 68.3% | [9] 88.5% | [10] 76.3%

COc1ccc(CNc2c3ccccc3nc3ccccc23)cc1
active: [5] 9.69%
inactive: [1] 38.8% | [2] 51.4% | [3] 47.1% | [4] 53.9% | [6] 24.6% | [7] 53% | [8] 28.9% | [9] 32.4% | [10] 11.6%

CCOC(=O)[C@@H]1CSC(CC)=C(C(=O)O)N1
inactive: [1] 103% | [2] 98.2% | [3] 92.7% | [4] 89.2% | [5] 110% | [7] 93.6% | [8] 90.7% | [9] 92.2% | [10] 100%
active: [6] -35.1%

N#Cc1nc(-c2ccc(F)cc2)oc1S(=O)(=O)N1CCCCC1
active: [7] -14.8% | [10] -13.2%
inactive: [1] 65.7% | [2] 79% | [3] 94.3% | [4] 102% | [5] 101% | [6] 78.9% | [8] 103% | [9] 86.4%

CCOC(=O)c1cc(C)n(-c2ccc(C(=O)O)cc2)c1C
inactive: [1] 89.4% | [2] 98.6% | [3] 114% | [4] 88.1% | [5] 44.1% | [6] 100% | [7] 65.8% | [8] 91.4% | [9] 101% | [10] 89.8%

COc1cc(OC)c(/C=C/C(=O)c2c(OC)cccc2OC)c(OC)c1
active: [1] -22% | [3] 1.28% | [5] 9.67% | [6] -1.46% | [7] -22.7% | [8] 6.84% | [10] -13.4%
inactive: [2] 47.3% | [4] 40.1% | [9] 16.5%

CCOC(=O)C1=C(c2ccccc2)N=C2SC=C(c3ccc(Cl)cc3)N2C1c1ccc(Br)cc1 (stereo not given)
inactive: [1] 69.8% | [2] 76.6% | [3] 90.9% | [4] 90.7% | [5] 85% | [6] 56.1% | [7] 69.3% | [8] 84.5% | [9] 80.6% | [10] 83.1%

Cc1cccc(/C=C/c2c(C(=O)/C=C/c3ccccc3)c(C)nc3ccccc23)c1
active: [1] -57.9% | [2] -16.5% | [3] 9.28% | [4] -48.1% | [5] -71.8% | [6] -1.2% | [7] -58.7% | [8] -34.8% | [9] -55.5% | [10] -61.8%

CCSC(SCC)c1ccc(Cl)cc1
inactive: [1] 95.1% | [2] 102% | [3] 123% | [4] 98.5% | [5] 103% | [6] 101% | [7] 107% | [8] 102% | [9] 110% | [10] 117%

COc1ccccc1NC(=O)N=Nc1c(O)[nH]c2ccccc12
inactive: [1] 89.8% | [2] 86.5% | [3] 81.2% | [4] 98.8% | [5] 104% | [6] 80.3% | [7] 83.2% | [8] 95.7% | [9] 90.4% | [10] 85.2%

COc1c(C(=O)Nc2ccc(C)c(Br)c2)ccc2ccccc12
inactive: [1] 90.6% | [2] 103% | [3] 104% | [4] 99.8% | [5] 102% | [6] 105% | [7] 85% | [8] 87.9% | [9] 96.5% | [10] 101%

CCCCCCCC[C@@H]1N[C@@H](C(=O)OC)Cc2c1[nH]c1ccccc21
inactive: [1] 92.1% | [2] 92.5% | [3] 99.7% | [4] 103% | [5] 102% | [6] 89.5% | [7] 86.6% | [8] 104% | [9] 96.2% | [10] 113%

COC(=O)c1c(C)c2n(c1C)C(=O)C(c1ccccc1)=C2
inactive: [1] 68.9% | [2] 61.8% | [3] 94.5% | [4] 72.7% | [5] 89.5% | [6] 65.8% | [7] 61.9% | [8] 39.6% | [9] 94.3% | [10] 79.3%

COc1ccc2c(c1)N(CCO)C1=C(C(=O)OC1)C2c1cccc(F)c1 (stereo not given)
inactive: [1] 25.6% | [2] 45% | [3] 46.5% | [4] 36.9% | [6] 57.4% | [8] 16.1% | [9] 27.9%
active: [5] 6.1% | [7] 6.05% | [10] -22.6%

O=C(c1ccccc1)c1ccc(C2CCCCC2)cc1
inactive: [1] 95% | [2] 92.4% | [3] 99.7% | [4] 98.5% | [5] 97% | [6] 76.2% | [7] 88.9% | [8] 98% | [9] 90.1% | [10] 101%

CC(=O)c1c(C)nc2ccccc2c1/C=C/c1ccc(F)cc1
inactive: [1] 81.7% | [2] 77.2% | [3] 96.8% | [4] 92% | [5] 91.5% | [6] 75.6% | [7] 69.2% | [8] 83.8% | [9] 89.4% | [10] 104%

CCC1=C[C@@H]2C[C@]3(C(=O)OC)c4[nH]c5ccccc5c4CC[N@+](CC(=O)Nc4cc5c(cc4OC)N(C)[C@H]4[C@@](O)(C(=O)OC)[C@H](OC(C)=O)[C@]6(CC)C=CCN7CC[C@]54[C@@H]76)(C2)[C@H]13
inactive: [1] 104% | [2] 98.7% | [3] 102% | [4] 99.5% | [5] 109% | [6] 88% | [7] 92.4% | [8] 100% | [9] 99.1% | [10] 104%

O=C(NCCCl)Nc1ncccc1OCc1ccccc1
inactive: [1] 99.6% | [2] 104% | [3] 92.4% | [4] 100% | [5] 101% | [6] 103% | [7] 85.3% | [8] 103% | [9] 100% | [10] 106%

O=C(CN1C(=O)S/C(=C\c2ccccc2)C1=O)Nc1ncc(Cc2ccccc2Cl)s1
inactive: [1] 102% | [2] 95.7% | [3] 95.9% | [4] 103% | [5] 110% | [6] 108% | [7] 81% | [8] 98.6% | [9] 107% | [10] 113%
